Assay outcomes as filed in PubChem.
Hits are enriched below; roughly 15% of the tested compounds scored in any of these assays.
DT40 TDP1 CPT – DT40-hTDP1 cell growth loss with CPT; chicken DT40 Tdp1-/-;hTDP1 cells + 20 nM CPT, ATP luminescence, 48 h; Potency, µM (top dose mostly 46.2 µM), without a hit: top-dose activity change, negative = growth inhibition, most hits filed as inhibitors; 420,000 compounds, 12% hits; note: nearly all actives have a fitted effect of over 55% in size
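Chicken DT40 Tdp1-/- cells complemented with human TDP1, 400 cells/well, exposed to compounds plus 20 nM camptothecin for at least 48 h at 37 C; viability read as ATP content by CellTiter-Glo luminescence.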
RORgamma inh – inhibitors of mouse ROR gamma transcriptional activity; P51450; Drosophila S2 Gal4-RORgamma UAS-luciferase reporter, 20 h; Potency, µM (series often up to 53.6 µM), for inactives: top-dose activity change, negative = inhibition, hits mostly inhibitors; 310,000 compounds, 5.4% hits; AID 2551; note: nearly all actives have a fitted effect of over 60% in size
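Read-out: Photinus luciferase luminescence; inhibitors lower reporter signal. Insect Schneider cells with Gal4-ROR gamma fusion under metallothionein promoter, UAS reporter; 700 uM final copper sulfate induction, 20 hr, ambient temperature.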
Gal4-VP16 FLuc – counter-screen for ROR gamma inhibitors: Gal4-VP16 reporter; Drosophila S2 Gal4-VP16 UAS-luciferase, luminescence, 20 h; Potency, µM (doses to about 53.6 µM), inactives show at the top dose activity, negative = inhibition, usual class: inhibitors; 310,000 compounds, 3.5% hits;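 note: Gal4-VP16 expression switched on by copper sulfate through the metallothionein promoter; nearly all actives have a fitted effect of over 50% in size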
ELG1 DNA repair – inhibitors of ELG1-dependent DNA repair in HEK293T cells; HEK293T ELG1-luciferase reporter, luminescence, 16 h; DNA damage induced by 5-fluorouridine; 330,000 compounds, 2.3% hits; Potency, µM (series often up to 46.1 µM), for inactives: at the highest dose activity change, negative = inhibition, most hits filed as inhibitors; note: nearly all actives have a fitted effect of over 55% in size
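Overnight (16 hr) co-exposure of 2,000 cells/well to 5-fluorouridine and compound at 37 °C preceded detection. Luciferase was quantified via ONE-Glo luminescence; loss of signal denotes inhibition.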
12-LOX inh – ALOX12 (human) lipoxygenase inhibition. purified 12hLO, xylenol orange hydroperoxide absorbance. Potency, µM (series often up to 108 µM), inactives show at the highest dose activity change, negative = inhibition, most hits filed as inhibitors. 580,000 compounds, 1.1% hits. AID 1671190
Target sequence (P18054 whole entry, looked up): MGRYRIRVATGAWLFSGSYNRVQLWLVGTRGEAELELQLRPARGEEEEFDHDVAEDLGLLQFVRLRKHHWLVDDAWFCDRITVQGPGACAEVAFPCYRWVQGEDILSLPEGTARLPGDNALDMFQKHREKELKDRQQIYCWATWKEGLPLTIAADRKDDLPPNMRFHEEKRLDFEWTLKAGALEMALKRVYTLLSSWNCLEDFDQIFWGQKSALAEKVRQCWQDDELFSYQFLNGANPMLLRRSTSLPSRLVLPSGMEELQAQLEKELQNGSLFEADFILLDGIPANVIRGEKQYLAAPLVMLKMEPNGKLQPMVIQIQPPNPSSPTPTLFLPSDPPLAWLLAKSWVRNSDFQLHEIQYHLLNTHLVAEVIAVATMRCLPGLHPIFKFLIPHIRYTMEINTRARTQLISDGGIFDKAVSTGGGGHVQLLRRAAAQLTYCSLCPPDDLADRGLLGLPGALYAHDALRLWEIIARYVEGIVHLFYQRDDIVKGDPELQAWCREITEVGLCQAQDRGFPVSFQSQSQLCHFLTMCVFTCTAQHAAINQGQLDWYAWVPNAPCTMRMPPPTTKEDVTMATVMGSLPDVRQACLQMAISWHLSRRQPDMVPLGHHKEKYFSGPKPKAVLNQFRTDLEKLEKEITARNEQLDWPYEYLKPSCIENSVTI
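Hydroperoxide product was detected by ferrous iron/xylenol orange as the 573 to 405 nm absorbance ratio. Arachidonic acid at 40 uM (final) was turned over for 30 min at room temperature by 150 nM human 12hLO, pH 7.0 Hepes buffer, after 15 min compound preincubation.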
TDP1 cell noCPT – qHTS for Inhibitors of human tyrosyl-DNA phosphodiesterase 1 (TDP1): qHTS in cells in absence of CPT. DT40 Tdp1-/- hTDP1 cells, no CPT, ATP luminescence, 48 h. Potency, µM (titrated, usually from 46.2 µM), without a hit: at the highest dose activity change, negative = growth inhibition, usual class: inhibitors. 420,000 compounds, 15% hits. AID 686978, 2013; note: nearly all actives have a fitted effect of over 55% in size
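Stably hTDP1-transfected Tdp1-null chicken DT40 cells were treated with library compounds minus camptothecin and grown for at least 48 hr at 37 °C, after which cellular ATP was quantified by luminescence.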
* = called active by the depositor; i = inactive; u = inconclusive; x = no result shown; [ ] = another dose, or the depositor's remark. Calls come from the whole dose curve; as a rule, active = well fitted curve in the direction sought with a large enough effect; inconclusive = small, poorly fitted or top-dose-only effect, or another doubt; inactive = no such curve, though single readings can be large; an effect the other way counts as inactive or inconclusive. % is set by controls: 0 for no effect and ±100 for the full control effect; potency is the fitted concentration of half-maximal effect.

SMILES	DT40 TDP1 CPT	RORgamma inh	Gal4-VP16 FLuc	ELG1 DNA repair	12-LOX inh	TDP1 cell noCPT
CCOc1ccccc1NC(=O)CSc1cn(CC(=O)N2CCCCCC2)c2ccccc12	u	x	x	x	-18%	26µM*
Cc1ccc(NC(=O)CN2C(=O)NC3(CCc4ccccc43)C2=O)cc1 (configuration not stated)	-15%	15%	-5%	6%	-18%	10%
CC(C)(C)Sc1ccc2nc3c(n2c1)CCCC3	21µM*	4µM*	11µM*	u	-1%	5.8µM*
COc1cccc(-c2nnc(SCC(=O)Nc3ccc4c(c3)OCO4)n2-n2cccc2)c1	x	x	x	x	-20%	x
CS(=O)(=O)Nc1ccc(C2=NN(C(=O)c3ccco3)C(c3ccc(F)cc3)C2)cc1 (configuration not stated)	-30%	u	u	u	-16%	16µM*
Cc1ccsc1/C=N/NC(=S)NCCc1ccccc1	22%	1µM*	6.3µM*	23%	u	0%
CCCOc1ccc(C2NC(=S)NC(c3ccccc3)=C2C(=O)Nc2ccc(C)cc2)cc1OC (configuration not stated)	u	-5%	-20%	-22%	32µM*	u
CC(=O)c1cccc(NC(=O)CC2S/C(=N/N=C3CCCCCC3)NC2=O)c1 (configuration not stated)	-15%	10µM*	-26%	-7%	-1%	u
Cc1ccc(C)c(Cn2c3ccccc3c3cnn(CC(=O)NCCCc4ccccc4)c(=O)c32)c1	u	x	x	x	-28%	9.2µM*
Cc1ccc(C2=NOC(=O)/C2=C\c2ccc(C)o2)cc1	13µM*	-30%	12%	u	16µM*	23µM*
Cc1nonc1C(=O)N/N=C/c1ccc([N+](=O)[O-])o1	5.8µM*	u	u	-1%	-13%	18µM*
O=C1c2ccccc2C(c2nnnn2-c2ccc3c(c2)OCCO3)N1Cc1cccc(F)c1 (configuration not stated)	u	x	x	x	-2%	16µM*
CCC(C)(C)c1nnc(NC(=O)Cc2ccccc2)s1	x	x	x	x	-8%	x
COc1cccc(C2=NOC(C(=O)Nc3cc(C)nn3-c3ccccc3)C2)c1OC (configuration not stated)	u	-18%	2%	23µM*	u	u
CN1C(=O)C(O)(CC(=O)c2cccnc2)c2ccccc21 (configuration not stated)	12µM*	-4%	1%	6%	0%	10µM*
CCOc1ccc(CN(C)CC(O)COCc2ccc(OC)cc2)cc1OC (configuration not stated)	x	x	x	x	-6%	x
O=C(c1cc(-c2cccs2)nc2ccccc12)N1CCN(c2cccc(C(F)(F)F)c2)CC1	x	x	x	x	-10%	x
COCCCNC(=O)/C(C#N)=C/c1c(N2CCN(c3ccccc3)CC2)nc2c(C)cccn2c1=O	u	17%	-8%	21µM*	-123%	16µM*
CS(=O)(=O)N1CCCC(C(=O)NCCCN2CCCc3ccccc32)CCNC(=O)CC1 (configuration not stated)	x	x	x	x	i	x
CN1CC2(CCN(C(=O)CC3CCCCC3)CC2)CC1C(=O)N1CCOCC1 (configuration not stated)	x	x	x	x	11%	x
Clc1ccc(CSc2nnc(-c3ccccn3)n2Cc2ccco2)c(Cl)c1	u	u	u	0%	u	29µM*
Cc1ccc(CNC(=O)c2cc(C)nn2-c2ccccc2)cc1	-25%	6%	-1%	12%	12%	-19%
O=C(NCC1CCCO1)c1ccc(NC(=O)c2ccc([N+](=O)[O-])cc2)cc1 (configuration not stated)	-2%	-5%	-2%	u	18%	-20%
Cn1c(=O)c2c(nc(Sc3ncccn3)n2Cc2ccc(Cl)cc2)n(C)c1=O	12µM*	-39%	16µM*	16µM*	-16%	u
COC(=O)CC1C(=O)NCCN1S(=O)(=O)c1ccc(Cl)cc1 (configuration not stated)	x	x	x	x	26%	x
SMILES	DT40 TDP1 CPT	RORgamma inh	Gal4-VP16 FLuc	ELG1 DNA repair	12-LOX inh	TDP1 cell noCPT
CCOc1ccc(/C=N/NC(=O)c2c(-c3ccccc3)noc2C)cc1	14%	u	u	u	4%	-30%
Cc1c(C)n(Cc2ccc(F)cc2)c2ccc(C(=O)NCc3ccco3)cc12	u	x	x	x	0%	u
CCOc1ccc(CCNC(=O)c2nn(C)c3c2CS(=O)(=O)c2ccccc2-3)cc1	u	1%	-15%	u	0%	3.7µM*
COc1ccc(NC(=O)CSc2nc3c(cnn3-c3ccc(C)c(C)c3)c(=O)[nH]2)cc1	x	x	x	x	-23%	x
CCOC(=O)N1CCC(N(C(=O)Nc2ccc(Cl)c(Cl)c2)C(C)CC)CC1 (configuration not stated)	23µM*	32%	u	u	7%	10µM*
COc1ccc(C(=O)NC2CCSc3ccccc32)cc1F (configuration not stated)	-24%	36%	8%	0%	u	u
O=C(NCCc1ccc(Cl)cc1)c1cccs1	-4%	35%	6%	u	0%	-14%
Cc1ccc(CNC(=O)[C@H]2C[C@@H]2[C@H](NP(=O)(c2ccccc2)c2ccccc2)c2ccccc2)o1	u	u	3%	-16%	-9%	21µM*
O=C(CSc1ccncc1)Nc1ccc(S(=O)(=O)Nc2nccs2)cc1	17%	-11%	6%	0%	5%	-2%
O=C(NC(=S)Nc1cccc2cccnc12)c1ccccc1	-13%	2.2µM*	6.3µM*	0%	-18%	-34%
Cc1ccc(OCc2cc(C(=O)N(C)Cc3cc(C4CC4)n[nH]3)no2)cc1C	u	17%	3%	16%	-1%	23µM*
CC(=O)c1c(C)oc2ccc(N(C(C)=O)S(=O)(=O)c3ccc(F)cc3C)cc12	12µM*	29%	u	u	-5%	16µM*
CC(=O)C1C(=O)CC(C)(O)C(C(C)=O)C1c1ccc(Cl)cc1 (configuration not stated)	x	x	x	x	-26%	x
CCOc1ncccc1C(=O)N(Cc1nnc(-c2ccc(Cl)cc2)o1)C(C)C	x	x	x	x	13%	x
O=C(CSc1nnc(-c2ccncc2)n1-c1ccccc1)N1CCN(c2ccc(Cl)cc2)CC1	u	-8%	-16%	u	u	18µM*
CCc1ccc(S(=O)(=O)Nc2cccc(-c3ccc(N4CCOCC4)nn3)c2)cc1	8.2µM*	x	x	x	-6%	u
CCCSc1nnc(-c2c[nH]c3ccccc23)n1CC	15µM*	16%	8%	-18%	14%	u
Cc1ccc(C(=O)Nc2ncc(Cc3ccccc3)s2)o1	-23%	11µM*	u	u	-23%	-10%
Cc1cc(S(=O)(=O)NCc2nc(N3CCCC3)c3cc(Cl)ccc3n2)c(C)s1	-4%[9.04 µM]	x	x	x	7%	-7%
Cn1nc(C(=O)N(Cc2ccc3c(c2)OCO3)C2CCCC2)c2ccccc2c1=O	x	x	x	x	20%	x
CC#CCn1cc2c3c(cccc31)[C@H](CC(C)C)N[C@H](C(=O)NC1CC1)C2	x	x	x	x	6%[176 µM]	x
Cc1cc(C(=O)N2C[C@@H](CO)[C@H](c3ccccn3)C2)no1	x	x	x	x	35%	x
NS(=O)(=O)c1ccc(NN=C2CCCC2)c([N+](=O)[O-])c1	x	x	x	x	61%	x
CC(=O)OCON[N+]([O-])=NC(C)C	11µM*	0%	28%	x	x	u
CC(=O)N1N=C(c2cccc(NS(C)(=O)=O)c2)CC1c1cccs1 (configuration not stated)	-6%	0%	0%	-11%	-7%	-2%
